Results from the supplement of paper PMC9262897, “Low-cost anti-mycobacterial drug discovery using engineered E. coli” (Nature Communications, 2022).
Where a name gives a salt, the structure may show the parent alone. ± gives the standard deviation of the averaged measurements.

Tests used:
Assay in all cases: growth (OD600 after 10 h); higher = more growth (less inhibition)
[1] = test system: E. coli TESEC Alr+ wild-type control; conditions: compound 0.1 mM; raw OD600 reference: median of DMSO wells 0.241, cell-free background 0.041
Experimental: (§1)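 TESEC Mtb Alr E. coli, or the Alr+ wild-type control, in 384-well plates with Prestwick library compounds at 0.1 mM and 1% DMSO, across arabinose induction levels of 1E3 to 1E7 nM. Growth is read as OD600 after 10 h at 37 °C in triplicate biological replicates.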

E. coli TESEC Mtb Alr [2] = conditions: compound 0.1 mM
Experimental: as §1

E. coli TESEC Mtb Asd = conditions: compound 0.1 mM
Experimental: (§2)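 TESEC E. coli strains in which the native enzyme is deleted and replaced by arabinose-inducible Mtb Asd, DapB, CysH or TrpD, each grown in its selective medium. Strains were screened against the Prestwick library at 0.1 mM and 1% DMSO in 384-well format at low and high arabinose induction. Growth is read as OD600 after 10 h in triplicate.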

E. coli TESEC Mtb DapB = conditions: compound 0.1 mM
Experimental: as §2

[3] = test system: E. coli TESEC Alr+ wild-type control; conditions: compound 0.1 mM; raw OD600 reference: median of DMSO wells 0.49, cell-free background 0.052
Experimental: (§3)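 TESEC Mtb Alr E. coli (ΔaraC ΔtolC ΔentC Δalr ΔdadX, arabinose-inducible Mtb Alr) or the Alr+ wild-type control strain, grown in defined M9-fructose medium without D-alanine in 96-well plates with Prestwick library compounds at 0.1 mM and 1% DMSO. Low Alr induction is 0.1 µM arabinose and high induction is 10 mM arabinose.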

E. coli TESEC Mtb Alr [4] = conditions: compound 0.1 mM; remark: listed apart in the source
Experimental: as §3

[5] = arabinose 1000 nM, raw OD600 reference: median of DMSO wells 0.294, cell-free background 0.041
[6] = arabinose 10000 nM, raw OD600 reference: median of DMSO wells 0.264, cell-free background 0.041
[7] = arabinose 100000 nM, raw OD600 reference: median of DMSO wells 0.201, cell-free background 0.041
[8] = arabinose 1000000 nM, raw OD600 reference: median of DMSO wells 0.193, cell-free background 0.041
[9] = arabinose 10000000 nM, raw OD600 reference: median of DMSO wells 0.146, cell-free background 0.041
[10] = arabinose induction (level): High, raw OD600 reference: median of DMSO wells 0.331, cell-free background 0.041
[11] = arabinose induction (level): Low, raw OD600 reference: median of DMSO wells 0.417, cell-free background 0.041
[12] = arabinose induction (level): High, raw OD600 reference: median of DMSO wells […], cell-free background 0.041
[13] = arabinose induction (level): Low, raw OD600 reference: median of DMSO wells 0.227, cell-free background 0.041
[14] = arabinose 100 nM, raw OD600 reference: median of DMSO wells 0.413, cell-free background 0.052
[15] = arabinose 10000000 nM, raw OD600 reference: median of DMSO wells […], cell-free background 0.052

Structure (SMILES) | growth [1] | growth (E. coli TESEC Mtb Alr [2]; [5]) | growth (E. coli TESEC Mtb Alr [2]; [6]) | growth (E. coli TESEC Mtb Alr [2]; [7]) | growth (E. coli TESEC Mtb Alr [2]; [8]) | growth (E. coli TESEC Mtb Alr [2]; [9]) | growth (E. coli TESEC Mtb Asd; [10]) | growth (E. coli TESEC Mtb Asd; [11]) | growth (E. coli TESEC Mtb DapB; [12]) | growth (E. coli TESEC Mtb DapB; [13]) | growth [3] | growth (E. coli TESEC Mtb Alr [4]; [14]) | growth (E. coli TESEC Mtb Alr [4]; [15])
O=C1[C@H]2CCCC[C@H]2C(=O)N1CCCCN1CCN(c2nsc3ccccc23)CC1 [Perospirone] | 0.131 ± 0.0041 | 0.225 ± 0.0052 | 0.257 ± 0.0052 | 0.146 ± 0.0072 | 0.103 ± 0.0012 | 0.1416 ± 0.00075 | 0.188 ± 0.026 | 0.369 ± 0.015 | 0.174 ± 0.013 | 0.241 ± 0.037 | 0.432 ± 0.016 | 0.419 ± 0.0096 | 0.29 ± 0.027
Cc1ccnc2c1NC(=O)c1cccnc1N2C1CC1 [Nevirapine] | 0.233 ± 0.0085 | 0.29 ± 0.0079 | 0.254 ± 0.0046 | 0.212 ± 0.0063 | 0.203 ± 0.0086 | 0.14 ± 0.0044 | 0.399 ± 0.051 | 0.391 ± 0.053 | 0.209 ± 0.012 | 0.243 ± 0.0097 | 0.507 ± 0.057 | 0.402 ± 0.014 | 0.343 ± 0.011
C[C@H](N[C@@H](CCc1ccccc1)C(=O)O)C(=O)N1CCC[C@H]1C(=O)O [Enalaprilat dihydrate] | 0.228 ± 0.0039 | 0.2913 ± 0.0017 | 0.285 ± 0.011 | 0.198 ± 0.019 | 0.208 ± 0.01 | 0.1379 ± 0.0012 | 0.259 ± 0.063 | 0.31 ± 0.094 | 0.21 ± 0.013 | 0.216 ± 0.022 | 0.638 ± 0.025 | 0.411 ± 0.011 | 0.308 ± 0.022
CC[C@H](C)[C@H]1O[C@]2(CC[C@@H]1C)C[C@@H]1C[C@@H](CC=C(C)C(O[C@H]3C[C@H](OC)[C@@H](O[C@H]4C[C@H](OC)[C@@H](O)[C@H](C)O4)[C@H](C)O3)[C@@H](C)C=CC=C3CO[C@@H]4[C@H](O)C(C)=C[C@@H](C(=O)O1)[C@]34O)O2 (some centres not stated) [Ivermectin] | 0.315 ± 0.013 | 0.361 ± 0.0096 | 0.291 ± 0.0046 | 0.393 ± 0.048 | 0.209 ± 0.0085 | 0.222 ± 0.0088 | 0.343 ± 0.072 | 0.318 ± 0.13 | 0.281 ± 0.035 | 0.28 ± 0.041 | 0.525 ± 0.066 | 0.473 ± 0.046 | 0.409 ± 0.038
CC(=O)CC(c1ccccc1)c1c(O)c2ccccc2oc1=O (configuration not stated) [Warfarin] | 0.251 ± 0.012 | 0.273 ± 0.007 | 0.2271 ± 0.0011 | 0.139 ± 0.0062 | 0.15 ± 0.0059 | 0.126 ± 0.0063 | 0.351 ± 0.065 | 0.391 ± 0.072 | 0.2 ± 0.011 | 0.231 ± 0.021 | 0.492 ± 0.081 | 0.39 ± 0.0054 | 0.342 ± 0.012
CC(=C(CCO)SSCC1CCCO1)N(C=O)Cc1cnc(C)nc1N (stereo in doubt) [Fursultiamine Hydrochloride] | 0.245 ± 0.0085 | 0.313 ± 0.0078 | 0.282 ± 0.0063 | 0.208 ± 0.023 | 0.22 ± 0.0094 | 0.132 ± 0.0026 | 0.215 ± 0.0087 | 0.275 ± 0.052 | 0.195 ± 0.024 | 0.247 ± 0.012 | 0.583 ± 0.044 | 0.399 ± 0.013 | 0.323 ± 0.019
CCOC(=O)c1ccc(OC(=O)CCCCCNC(=N)N)cc1 [Gabexate mesilate] | 0.15 ± 0.014 | 0.179 ± 0.0036 | 0.158 ± 0.0034 | 0.109 ± 0.0039 | 0.0891 ± 0.0033 | 0.14 ± 0.0019 | 0.135 ± 0.015 | 0.147 ± 0.017 | 0.177 ± 0.0061 | 0.16 ± 0.011 | 0.495 ± 0.029 | 0.396 ± 0.013 | 0.123 ± 0.0081
Clc1ccc(COC(Cn2ccnc2)c2ccc(Cl)cc2Cl)cc1 (configuration not stated) [Econazole nitrate] | 0.0521 ± 0.0032 | 0.048 ± 0.0022 | 0.05773 ± 5.8e-05 | 0.0544 ± 0.0013 | 0.0574 ± 0.0015 | 0.0483 ± 0.0014 | 0.0469 ± 0.00075 | 0.04693 ± 0.00042 | 0.04893 ± 0.00047 | 0.0996 ± 0.064 | 0.056 ± 0.002 | 0.059 ± 0.0077 | 0.0553 ± 0.0037
C[C@]12CC[C@@H]3c4ccc(O)cc4CC[C@H]3[C@@H]1CC[C@@H]2O [Estradiol-17 beta] | 0.125 ± 0.012 | 0.118 ± 0.052 | 0.214 ± 0.0069 | 0.157 ± 0.011 | 0.129 ± 0.0023 | 0.141 ± 0.0021 | 0.199 ± 0.0073 | 0.22 ± 0.0098 | 0.196 ± 0.0064 | 0.204 ± 0.012 | 0.43 ± 0.017 | 0.399 ± 0.012 | 0.218 ± 0.0046
